Our source for the inhibition values is PubChem BioAssay AID624255 (Broad Institute, 2012).

About 4,600 (6%) of roughly 77,000 compounds were called active. Another 1% or so got no clear call; they are omitted.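 How the source made its calls: active means mean inhibition above about 93%, with at least 55% of replicates each passing it (limit read from the data, passing the limit was not always enough); inconclusive means only one of those two conditions holds; inactive means neither condition holds.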 The entries come from a sample that favours actives as a whole.

The nature of this experiment: T. cruzi intracellular proliferation inhibitors, primary screen, cell-based, beta-gal Tulahuen parasites, NIH3T3 host, luminescence (AID 624255). The note with it: T. cruzi beta-gal in NIH3T3, GalScreen luminescence, 90 h; at 8.34 µM; active compounds read high.
As for `C[C@H]1CN([C@@H](C)CO)C(=O)c2cc(NC(=O)Nc3ccc4c(c3)OCO4)ccc2O[C@@H]1CN(C)Cc1ccc(Oc2ccccc2)cc1`, the inhibition (commonly the relative decrease from the control value, in per cent) was 119% (active).

For the compound `CC(=O)NC[C@@H]1[C@@H](c2ccc(-c3ccccc3F)cc2)[C@@H](CO)N1C(=O)C1CC1`, the inhibition was 108% (active).

Turning to `CCCNC(=O)N(C)C[C@H]1Oc2ncc(C#Cc3ccncc3)cc2C(=O)N([C@@H](C)CO)C[C@@H]1C`, the inhibition is 12.1% (inactive).

For the compound `O=C(c1cccc(F)c1)N1CCCCN2[C@H](CO)[C@H](c3ccc(C#CC4(O)CCCC4)cc3)[C@H]2C1`, the inhibition was 88.1% (inactive).

On to `C[C@@H]1CN([C@H](C)CO)C(=O)c2cc(NC(=O)Cc3ccccc3)ccc2O[C@@H](C)CCCCO[C@H]1CN(C)C(=O)Cc1ccccc1`, for which the inhibition was -33.3% (inactive).

On to `Cc1noc(C)c1S(=O)(=O)N(C)C[C@@H]1Oc2ccc(NC(=O)Cn3cnnn3)cc2CC(=O)N([C@@H](C)CO)C[C@@H]1C`, for which the inhibition was -16.4% (inactive).

For `O=C(Nc1ccc(Cl)cc1)N[C@@H]1CC[C@@H](CCNC(=O)c2ccccc2F)O[C@H]1CO`, the inhibition is 169% (active).

Consider `O=C(NCC1CCCCC1)[C@H]1[C@H](CO)[C@H]2Cn3c(cccc3=O)[C@H]2N1C(=O)CC1CC1`, for which the inhibition is 101% (active).

Regarding `C/C=C/c1ccc([C@@H]2[C@@H](CO)N(C(C)=O)[C@H]2CN(C)C(=O)CN(C)C)cc1`, the inhibition was -6.45% (inactive).

As for `Cc1noc(C)c1NC(=O)N(C)C[C@@H]1OCCCC[C@H](C)Oc2ccc(NC(=O)NC3CCCCC3)cc2C(=O)N([C@H](C)CO)C[C@@H]1C`, the inhibition is 22.8% (inactive).

In the case of `C[C@H](CO)N1C[C@H](C)[C@@H](CN(C)S(=O)(=O)c2cccc(F)c2)OCc2ccccc2-c2c(n(C)c3ccccc23)C1=O`, the inhibition was 98% (active).

Consider `CCCC#Cc1ccc([C@H]2[C@@H](CO)N3CCCCN(C(=O)c4ccc5c(c4)OCO5)C[C@@H]23)cc1`, for which the inhibition is 50.9% (inactive).

Turning to `Cn1cnc(S(=O)(=O)N2C[C@@H](O)COC[C@@H]3O[C@H](CC(=O)NCc4ccc(F)cc4)CC[C@H]32)c1`, the inhibition is -30.6% (inactive).

Regarding `COc1ccccc1C(=O)Nc1ccc2c(c1)C(=O)N(C)C[C@@H](OC)[C@@H](C)CN(CC1CC1)[C@@H](C)CO2`, the inhibition is 21.2% (inactive).

Regarding `CCCC#Cc1ccc([C@H]2[C@@H](CO)N3CCCCN(S(=O)(=O)Cc4ccccc4)C[C@H]23)cc1`, the inhibition was 54.7% (inactive).

Turning to `N#C[C@@H]1[C@@H](c2ccccc2)[C@@H](CO)N1C(=O)Cc1ccccc1`, the inhibition was 105% (active).

As for `C[C@H]1CN([C@@H](C)CO)C(=O)c2cccc(NS(=O)(=O)c3cn(C)cn3)c2O[C@H]1CN(C)C(=O)Nc1ccc2c(c1)OCO2`, the inhibition was -234% (inactive).

On to `C[C@@H]1CN([C@@H](C)CO)C(=O)c2cc(NC(=O)Nc3ccc4c(c3)OCO4)ccc2O[C@@H]1CN(C)Cc1ccc(Oc2ccccc2)cc1`, for which the inhibition is 100% (active).

`CN1c2ccc(-c3ccccc3)cc2[C@@H]2[C@@H](CCN2C(=O)c2ccncc2)[C@@H]1CO`: the inhibition was 103% (active).

As for `Cc1ccccc1S(=O)(=O)N1[C@H](C#N)[C@H](c2ccccc2)[C@H]1CO`, the inhibition was -43.9% (inactive).

On to `COc1cccc(NC(=O)C[C@@H]2CC[C@H]3[C@@H](COc4ccc(NC(=O)C5CCOCC5)cc4C(=O)N3C)O2)c1`, for which the inhibition was 24.1% (inactive).

For the compound `C[C@@H]1CN([C@H](C)CO)C(=O)Cc2cc(NC(=O)Nc3ccc(C(F)(F)F)cc3)ccc2O[C@H]1CN(C)Cc1ccc(-c2ccccc2)cc1`, the inhibition is 67.4% (inactive).

As for `CC(=O)NC[C@H]1[C@H](c2ccc(C3=CCCCC3)cc2)[C@@H](CO)N1C(=O)NC(C)C`, the inhibition was 21.7% (inactive).

Take `C[C@@H]1CN([C@@H](C)CO)C(=O)c2cc(-c3ccc(F)cc3)cnc2O[C@H]1CN(C)C(=O)c1ccncc1`: the inhibition is 64.3% (inactive).

For the compound `C[C@@H]1CCCCO[C@H](CN(C)Cc2ccc(C(F)(F)F)cc2)[C@H](C)CN([C@H](C)CO)C(=O)c2cc(NC(=O)Nc3ccc(F)cc3)ccc2O1`, the inhibition is 103% (active).

Regarding `CN1CCN(C(=O)C[C@H]2C[C@@H]3c4cc(NC(=O)Nc5ccc(C(F)(F)F)cc5)ccc4O[C@@H]3[C@H](CO)O2)CC1`, the inhibition was -59.1% (inactive).

As to `C[C@@H]1CCCCO[C@@H](CN(C)C(=O)NC2CCCCC2)[C@H](C)CN([C@@H](C)CO)C(=O)c2cc(NC(=O)Nc3ccc(F)cc3)ccc2O1`, the inhibition was 54.3% (inactive).

With `CCCC#Cc1ccc([C@H]2[C@@H](CO)N3CCCCN(S(=O)(=O)CC)C[C@H]23)cc1`, the inhibition is 65.9% (inactive).

As for `COc1ccc(S(=O)(=O)N(C)C[C@@H]2OCCCC[C@H](C)Oc3ccc(NC(=O)NC4CCCCC4)cc3C(=O)N([C@H](C)CO)C[C@H]2C)cc1`, the inhibition is 94% (inactive).

Turning to `CC(C)(C)[S@](=O)N1Cc2cc(C(=O)N3CCCCC3)nc(-c3cccc(-c4ccccc4F)c3)c2[C@@H]1CCO`, the inhibition was 23.3% (inactive).

For the compound `COc1ccc(NC(=O)Nc2ccc3c(c2)C(=O)N([C@H](C)CO)C[C@@H](C)[C@H](CN(C)C(=O)Nc2ccc(C(F)(F)F)cc2)OCCCC[C@@H](C)O3)cc1`, the inhibition was 121% (inactive).

`O=C(NC1CCC1)[C@H]1[C@H](CO)[C@H]2Cn3c(ccc(C4=CCCCC4)c3=O)[C@@H]1N2CC1CC1`: the inhibition is -4.56% (inactive).

For the compound `CC(C)CC#Cc1ccc2c(c1)O[C@@H](CN(C)C(=O)c1ccccn1)[C@@H](C)CN([C@H](C)CO)S2(=O)=O`, the inhibition is 74.4% (inactive).

Turning to `CC(C)CC#Cc1cnc2c(c1)C(=O)N([C@H](C)CO)C[C@H](C)[C@H](CN(C)CC1CCOCC1)O2`, the inhibition is 60.8% (inactive).

For `CN(C)CC(=O)Nc1ccc2c(c1)[C@@H]1C[C@H](CC(=O)NCC3CC3)O[C@@H](CO)[C@@H]1O2`, the inhibition was -19.8% (inactive).

In the case of `COCC(=O)N1[C@H](CNC(=O)c2ccccn2)[C@H](c2ccccc2)[C@@H]1CO`, the inhibition is 26.4% (inactive).

`N#Cc1ccc(-c2ccc3c(c2)[C@@H]2[C@@H](CCN2C(=O)Cc2ccncc2)[C@@H](CO)N3)cc1`: the inhibition is 108% (active).

Consider `COc1ccccc1CNC(=O)C[C@@H]1CC[C@H](NC(=O)CN(C)C)[C@@H](CO)O1`, for which the inhibition was 18.4% (inactive).

In the case of `O=C(Cc1ccncc1)NCC[C@@H]1CC[C@H](NC(=O)Nc2ccc(Cl)cc2)[C@@H](CO)O1`, the inhibition was 37% (inactive).

For the compound `O=C(NC1CCCC1)[C@H]1[C@H](CO)[C@H]2Cn3c(cccc3=O)[C@H]2N1C(=O)NC1CCCC1`, the inhibition is -32.8% (inactive).

Turning to `C[C@H](O)C#Cc1ccc2c(c1)O[C@@H](CN(C)C(=O)C1CC1)[C@H](C)CN([C@H](C)CO)S2(=O)=O`, the inhibition was -20.8% (inactive).

On to `C[C@H](CO)N1C[C@H](C)[C@H](CN(C)Cc2ccc(C(F)(F)F)cc2)OCCCC[C@H](C)Oc2ccc(NS(=O)(=O)c3ccc(Cl)cc3)cc2C1=O`, for which the inhibition is 98.6% (active).

For the compound `OC[C@H]1[C@@H](c2ccc(/C=C/c3ccccc3)cc2)[C@H]2CN(Cc3cccnc3)CCCCN21`, the inhibition was 23.4% (inactive).

In the case of `O=C(C[C@@H]1C[C@H]2c3cc(NC(=O)C4CCOCC4)ccc3O[C@H]2[C@H](CO)O1)NCc1ccc2c(c1)OCO2`, the inhibition was 40.2% (inactive).

Turning to `CO[C@H]1CN(C)C(=O)c2cc(NC(=O)C3CCC3)ccc2OC[C@H](C)N(Cc2nccs2)C[C@H]1C`, the inhibition is 16.8% (inactive).

Consider `CCCN(C)C[C@@H]1Oc2cc(C#CCc3ccccc3)ccc2S(=O)(=O)N([C@H](C)CO)C[C@@H]1C`, for which the inhibition was 80.1% (inactive).

As for `CCCNC(=O)Nc1ccc2c(c1)C(=O)N(C)[C@H]1CC[C@H](CC(=O)NC3CCC3)O[C@H]1CO2`, the inhibition is 57.7% (inactive).

On to `O=C(C[C@H]1CC[C@@H]2[C@H](COC[C@H](O)CN2S(=O)(=O)c2ccc(F)cc2)O1)NCCN1CCCCC1`, for which the inhibition was 7.58% (inactive).

Take `CCCC(=O)Nc1ccc2c(c1)C(=O)N(C)[C@H]1CC[C@@H](CC(=O)NCc3ccccc3)O[C@@H]1CO2`: the inhibition is -21.7% (inactive).

Turning to `CC(C)CC#Cc1ccc2c(c1)O[C@H](CN(C)C(=O)c1cccnc1)[C@@H](C)CN([C@H](C)CO)S2(=O)=O`, the inhibition was 78.2% (inactive).

Regarding `C[C@@H]1CN([C@H](C)CO)S(=O)(=O)c2ccc(C3=CCCC3)cc2O[C@H]1CN(C)C(=O)c1ccccc1`, the inhibition is -0.873% (inactive).

Consider `COCC(=O)N1CCCCN2[C@H](C1)[C@@H](c1ccc(-c3ccccc3)cc1)[C@@H]2CO`, for which the inhibition was 53.8% (inactive).

As for `CCCNC(=O)[C@H]1[C@H](CO)[C@H]2Cn3c(ccc(-c4cccc(F)c4)c3=O)[C@@H]1N2C(=O)CC`, the inhibition was 1.74% (inactive).

For the compound `Cc1ccc(S(=O)(=O)Nc2ccc3c(c2)C(=O)N([C@@H](C)CO)C[C@@H](C)[C@H](CN(C)Cc2ccncc2)O3)cc1`, the inhibition is 5.91% (inactive).

Regarding `OC[C@H]1[C@@H](c2ccc(-c3ccccc3F)cc2)[C@@H]2CN(Cc3ccncc3)CCCCN12`, the inhibition was 93.1% (inactive).

For the compound `Cc1cccc(S(=O)(=O)N2CC[C@@H]3[C@H]2c2cc(C#Cc4ccc(F)cc4)ccc2N[C@@H]3CO)c1`, the inhibition is 12.4% (inactive).

Regarding `COCC(=O)Nc1ccc2c(c1)OC[C@H](C)N(C(=O)c1ccccn1)C[C@@H](C)[C@H](OC)CN(C)C2=O`, the inhibition is 26.6% (inactive).

With `CS(=O)(=O)N1[C@@H](C#N)[C@H](c2ccc(C#CC3CCCCC3)cc2)[C@@H]1CO`, the inhibition is 105% (active).

With `COc1cccc(CNC(=O)C[C@H]2CC[C@@H](NC(C)=O)[C@@H](CO)O2)c1`, the inhibition was -45.2% (inactive).

`Cc1ccc(S(=O)(=O)N2C[C@H](O)COC[C@@H]3O[C@H](CC(=O)N[C@H]4CCN(Cc5ccccc5)C4)CC[C@H]32)cc1`: the inhibition was 51.3% (inactive).
